Holding throughout (test): NCI-60 one-dose screen, 48 h (100 = growth as untreated, 0 = no growth, -100 = all killed)
One test relates to HCT-15 colon. The conditions noted are these: 10 µM unless noted.
A further test relates to HT29 colon. The conditions noted are these: 10 µM unless noted.
For a further test, the system named is SNB-75 CNS. The conditions noted are these: 10 µM unless noted.
A further test concerns SNB-19 CNS. Conditions: 10 µM unless noted.
In the next test the test system is U251 CNS. The conditions noted are these: 10 µM unless noted.
Another test has as its system PC-3 prostate. The conditions noted are these: 10 µM unless noted.
The next test concerns SK-MEL-5 melanoma. Conditions: 10 µM unless noted.
Another test relates to UACC-62 melanoma. The conditions noted are these: 10 µM unless noted.
A further test has as its system LOX IMVI melanoma. The conditions noted are these: 10 µM unless noted.
For a further test, the system named is SK-MEL-28 melanoma. The conditions noted are these: 10 µM unless noted.
In another test the test system is SN12C renal. The conditions noted are these: 10 µM unless noted.
The test system of the next test is UO-31 renal. Conditions: 10 µM unless noted.
The test system of the next test is TK-10 renal. Conditions: 10 µM unless noted.
A further test deals with ACHN renal. Conditions: 10 µM unless noted.
The test system of the next test is CAKI-1 renal. Conditions: 10 µM unless noted.
A further test has as its system A498 renal. The conditions noted are these: 10 µM unless noted.
The subject of a further test is MOLT-4 leukemia. Conditions: 10 µM unless noted.
The subject of another test is SK-MEL-2 melanoma. The conditions noted are these: 10 µM unless noted.
The test system of a further test is EKVX NSCLC. The conditions noted are these: 10 µM.
The test system of another test is CCRF-CEM leukemia. The conditions noted are these: 10 µM.

Compounds without any hit were thinned out: in the full panel of roughly 83,000, 20% have a hit.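 Testing used 96-well plates and a 48-hour single-concentration exposure. Example: -40 means 40% of the starting cells died.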 Values without a mark were called inactive. Active and inactive are the calls of the source. The calls were made as follows: active = growth percent below 10; inactive = the rest.

Growth data for nine compounds are collected here from PubChem BioAssay (NCI).

As to `C=CCNCCC#N`, the growth with HCT-15 colon is 99.9%; in the test on HT29 colon, 105%; in the test on SNB-75 CNS, 79.1%; with SNB-19 CNS, 102%; in the test with U251 CNS, 107%; in the test with PC-3 prostate it was 98.5%. Besides, the growth with SK-MEL-5 melanoma was 99.1%; in the test on UACC-62 melanoma, 109%; in the test with LOX IMVI melanoma, 59.5%; in the test with SK-MEL-28 melanoma, 106%; in the test on SN12C renal, 109%; in the test on UO-31 renal, 102%. Besides, the growth was 110% in the test with TK-10 renal; 105% in the test on ACHN renal; 113% in the test with CAKI-1 renal; 120% in the test on A498 renal; 107% in the test with MOLT-4 leukemia.
For `CC(=O)Nc1nc(C)c(C(=O)NNS(=O)(=O)c2ccccc2)s1`, the growth is 114% in the test on HCT-15 colon; 118% in the test on HT29 colon; 88.2% in the test on SNB-75 CNS; 105% in the test with SNB-19 CNS; 103% in the test with U251 CNS; 105% in the test on SK-MEL-5 melanoma. For the same compound, the growth in the test with UACC-62 melanoma is 109%; with LOX IMVI melanoma, 99.1%; in the test with SK-MEL-28 melanoma, 125%; with SK-MEL-2 melanoma, 2.86% (active); in the test with EKVX NSCLC, 113%; in the test with SN12C renal, 105%. In addition, the growth was 91.8% with UO-31 renal; 161% in the test with TK-10 renal; 115% in the test on ACHN renal; 121% with CAKI-1 renal; 121% in the test on A498 renal; 114% with CCRF-CEM leukemia.
Consider `O=C(N/N=C\c1ccc(-c2ccc(Br)cc2)o1)c1cc2oc(-c3cccc(C(F)(F)F)c3)cc2[nH]1`, for which the growth in the test on HCT-15 colon is 84.5%; in the test with HT29 colon, 110%; with SNB-75 CNS, 72.3%; in the test with SNB-19 CNS it was 97.9%; with U251 CNS, 84.1%; with PC-3 prostate it was 102%. For the same compound, the growth was 102% with SK-MEL-5 melanoma; 108% with UACC-62 melanoma; 86% with LOX IMVI melanoma; 81.5% in the test with SK-MEL-28 melanoma; 142% in the test with EKVX NSCLC; 122% with UO-31 renal. Moreover, the growth is 127% with TK-10 renal; 95% with ACHN renal; 87.6% with A498 renal; 0.0711% (active) in the test on CCRF-CEM leukemia; 66.6% in the test with MOLT-4 leukemia.
Consider `COc1cc2c(/C=C3\C(=O)Nc4ccc(Br)cc43)c(Cl)n(C)c2cc1C`, for which the growth in the test on HCT-15 colon was 6.8% (active); in the test with HT29 colon it was 7.9% (active); with SNB-75 CNS it was 31.6%; in the test with SNB-19 CNS, 24%; with U251 CNS, 10.2%; with SK-MEL-5 melanoma, -3% (active). The growth with UACC-62 melanoma is 29.7%; with LOX IMVI melanoma it was 9.9% (active); in the test with SK-MEL-28 melanoma it was 55.6%; in the test on SK-MEL-2 melanoma, 29.7%; in the test on EKVX NSCLC it was 42.1%; in the test with SN12C renal, 35.5%. Further, the growth was 31.6% in the test on UO-31 renal; 31.2% with TK-10 renal; 29.5% in the test with ACHN renal; 69.7% in the test with CAKI-1 renal; 3.37% (active) in the test with A498 renal; -11.7% (active) in the test with CCRF-CEM leukemia. Moreover, the growth in the test on MOLT-4 leukemia is 4.36% (active).
As to `CC(O)CCC(C)[N+](=O)[O-]` (centres undefined), the growth is 102% in the test on HCT-15 colon; 113% in the test on HT29 colon; 83.3% with SNB-75 CNS; 99.9% with SNB-19 CNS; 99.2% in the test on U251 CNS; 102% in the test on PC-3 prostate. Further, the growth in the test on SK-MEL-5 melanoma was 102%; with UACC-62 melanoma it was 95.4%; in the test on LOX IMVI melanoma, 100%; in the test with SK-MEL-28 melanoma, 98.3%; in the test with UO-31 renal, 93.5%; with TK-10 renal, 104%. Moreover, the growth is 109% with ACHN renal; 104% in the test with CAKI-1 renal; 105% in the test with A498 renal; 102% in the test with CCRF-CEM leukemia; 102% with MOLT-4 leukemia.
For `O=C(/C(Br)=C/c1ccccc1)c1ccccc1`, the growth was -21.9% (active) with HCT-15 colon; -66.2% (active) in the test with HT29 colon; 80.3% in the test on SNB-75 CNS; 96.2% in the test on SNB-19 CNS; 5.38% (active) in the test on U251 CNS; 87.8% with PC-3 prostate. For the same compound, the growth in the test with SK-MEL-5 melanoma was 84.9%; with UACC-62 melanoma it was 8.01% (active); in the test with LOX IMVI melanoma, -92.2% (active); with SK-MEL-28 melanoma it was 42.8%; in the test on EKVX NSCLC, 109%; in the test on UO-31 renal it was -62.5% (active). The growth with TK-10 renal was 3.38% (active); in the test with ACHN renal it was -71.3% (active); with CAKI-1 renal, -28.4% (active); in the test with MOLT-4 leukemia it was -25.2% (active).
Take `CCC(CCCN1C(=O)c2ccccc2C1=O)Nc1cc(OC)cc2cccnc12` (centres undefined): the growth is 92.4% in the test on HCT-15 colon; 105% in the test on HT29 colon; 93% with SNB-75 CNS; 106% in the test with SNB-19 CNS; 101% in the test with U251 CNS; 89.9% in the test with SK-MEL-5 melanoma. Moreover, the growth in the test on UACC-62 melanoma was 82.6%; in the test on LOX IMVI melanoma, 93.5%; in the test on SK-MEL-28 melanoma, 111%; with SK-MEL-2 melanoma, 97.8%; in the test on EKVX NSCLC it was 97.2%; with SN12C renal it was 99.3%. Moreover, the growth in the test on UO-31 renal was 94.8%; in the test on TK-10 renal, 136%; with ACHN renal, 103%; in the test with CAKI-1 renal it was 111%; in the test on A498 renal it was 84.3%; in the test with CCRF-CEM leukemia it was 84.5%. Also, the growth in the test with MOLT-4 leukemia is 73.8%.
As to `Nc1cc(N)c2nc(NCCc3ccc(Cl)c(Cl)c3)cnc2c1`, the growth was 90% in the test with HCT-15 colon; 41.7% with HT29 colon; 57.9% in the test on SNB-75 CNS; 66% with SNB-19 CNS; 7.5% (active) in the test with U251 CNS; 37.2% in the test with SK-MEL-5 melanoma. In addition, the growth in the test with UACC-62 melanoma was 33.7%; in the test with LOX IMVI melanoma it was 39.7%; in the test on SK-MEL-28 melanoma, 104%; with SK-MEL-2 melanoma, 54.9%; in the test with EKVX NSCLC, 28.6%; in the test with SN12C renal, 16.5%. For the same compound, the growth is 55.8% in the test with UO-31 renal; 98.6% with TK-10 renal; 62.6% in the test with ACHN renal; 133% with CAKI-1 renal; -63.3% (active) in the test on CCRF-CEM leukemia; -69.9% (active) with MOLT-4 leukemia.
Regarding `CC(O)C(N)=O` (centres undefined), the growth with HCT-15 colon was 97.1%; in the test with HT29 colon, 111%; in the test with SNB-75 CNS, 84.3%; with SNB-19 CNS it was 106%; in the test with U251 CNS, 103%; with SK-MEL-5 melanoma, 101%. For the same compound, the growth was 107% with UACC-62 melanoma; 109% with LOX IMVI melanoma; 100% in the test on SK-MEL-28 melanoma; 111% in the test with SK-MEL-2 melanoma; 99.6% with EKVX NSCLC; 106% in the test with SN12C renal. The growth in the test with UO-31 renal is 97%; in the test on TK-10 renal, 108%; in the test on CAKI-1 renal it was 95.6%; in the test on A498 renal, 103%; in the test on CCRF-CEM leukemia it was 102%; in the test with MOLT-4 leukemia, 110%.
